FMDV antiviral = High Throughput Screening for Foot and Mouth Disease Virus Antivirals. FMDV antiviral cell-based qHTS. Potency, µM (doses to about 57.9 µM), actives largely listed as inhibitors. 410,000 compounds, 1.2% hits. AID 1159524, 2015; calls by dose curve; tested in HEK293T cells; further: read-out not given here; nearly all actives have a fitted effect of over 45% in size
Sm TGR inh = qHTS Assay for the Inhibitors of Schistosoma Mansoni Peroxiredoxins; Potency, µM (series often up to 114 µM), most hits filed as inhibitors; 360,000 compounds, 3% hits; purified TGR, DTNB reduction, TNB absorbance 405 nm; AID 485364, 2010; active means well fitted inhibition curve with a large enough effect; inconclusive means small, poorly fitted or top-dose-only effect; inactive means no such curve, though single readings can be large or run the other way; further: nearly all actives have a fitted effect of over 60% in size
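TGR 20 nM + NADPH 100 uM (dispensed conc.), cpd preinc 15 min RT; start with NADPH (500 uM addition) then DTNB (15 mM addition). Kinetic TNB absorbance, 405 nm filter. Four-parameter Hill fit across titration.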
CHX counter = Cycloheximide Counterscreen for Small Molecule Inhibitors of Shiga Toxin. cell reporter, cycloheximide protein synthesis inhibition counterscreen. max response, %. 300,000 compounds, 12% hits; in the data active means max response mostly above about 13%, no sharp cut-off; inactive means mostly below about 14%; further: read at 38.3 µM for the half of the compounds with a filed dose
Shiga inhibitor = A qHTS for Small Molecule Inhibitors of Shiga Toxin | Vero cells, Shiga toxin protein synthesis inhibition reporter | inhibition, % at 38.7 µM | 290,000 compounds, 9.2% hits; in the data active means inhibition mostly above about 28%, no sharp cut-off; inactive means mostly below about 43%
Large screens that a line does not name were inactive. In the library only some 12% were active in any assay of this set; here they are far more common.

CC(C)CCNC(=O)c1cc(-c2ccco2)nc2ccccc12	Sm TGR inh 40µM
COc1cc2cc3c4cc(OC)c(OC)cc4cc[n+]3c(C)c2cc1OC	none (no result: Sm TGR inh, CHX counter, Shiga inhibitor)
O=C(c1csnn1)N1CCC2(CC1)CCN(c1cccc(-c3ccccc3)c1)CC2	none (no result: Sm TGR inh, CHX counter, Shiga inhibitor)
CCCc1cc(C(=O)NCc2ccccc2)no1	CHX counter 27, Shiga inhibitor 59
Cn1ccc2c(OCC(=O)Nc3cc(C(F)(F)F)ccc3Cl)cccc2c1=O	FMDV antiviral inconclusive (no result: CHX counter, Shiga inhibitor)
O=C(Cn1cc(/C=C\[N+](=O)[O-])c2ccccc21)Nc1ccccc1	FMDV antiviral 13µM
Cc1cc(C)nc(N/N=C/C=C/c2ccccc2)n1	CHX counter 29.3, Shiga inhibitor 56.7
O=C(/C=C/Nc1ccccc1F)c1cccs1	FMDV antiviral 13µM, CHX counter 45, Shiga inhibitor 30
CCCCOC(=O)c1ccc(NC(=O)c2cc(-c3cccs3)on2)cc1	none (no result: CHX counter, Shiga inhibitor)
N=c1c2c3c(sc2ncn1Cc1ccco1)CCCCC3	CHX counter 21
Cc1cnc(NC(=O)CSc2ccc(Cl)cc2)s1	none
Cc1cccc(NC(=O)CSc2ccc(-c3ccco3)nn2)c1	FMDV antiviral inconclusive, Sm TGR inh 20µM, CHX counter 19.8
CC(C)Sc1nc2sc3c(c2c(=O)n1Cc1ccccc1)CCCC3	none (no result: CHX counter, Shiga inhibitor)
CCOc1ccc(S(=O)(=O)Nc2ccc(OC)c(Cl)c2)c2cccnc12	none (no result: CHX counter, Shiga inhibitor)
COC(=O)c1ccc([C@H]2Nc3ccc(S(=O)(=O)Nc4ccc(F)cc4)cc3[C@H]3C=CC[C@H]32)cc1	Sm TGR inh 32µM (no result: CHX counter, Shiga inhibitor)
CC(C)(C)c1csc(NC(=O)Nc2ccccc2)n1	CHX counter 51, Shiga inhibitor 72
COc1ccc(NC(=O)NC2CCCc3ccccc32)cc1 (stereo not given)	CHX counter 16
CCc1ccc(-n2nc3cc(C)c(N)cc3n2)cc1	CHX counter 57, Shiga inhibitor 142
Cc1c(NC(=S)NC(=O)c2ccc(-c3ccc(Cl)cc3)o2)cccc1C(=O)O	Sm TGR inh 13µM
Cc1ccc(C(=O)Nc2ccc(-n3c(C)nc4ccccc4c3=O)cc2)cc1[N+](=O)[O-]	FMDV antiviral inconclusive (no result: CHX counter, Shiga inhibitor)
O=C(/C=C\Nc1cccc(F)c1)c1cccs1	CHX counter 40, Shiga inhibitor 42
Cc1c(C(=O)N2CCOc3ccccc3C2)sc2ncnc(NCCCN3CCOCC3)c12	none (no result: Sm TGR inh, CHX counter, Shiga inhibitor)
CCOC(=O)c1sc(=S)n(C)c1NC(=O)c1ccc(OC)cc1	none
CCOc1ccc(C(=O)N(Cc2nc(-c3cccc(C)c3)no2)C(C)C)cc1	none (no result: CHX counter, Shiga inhibitor)
COC(=O)/C=C/c1cc(O)ccc1O	none (no result: Sm TGR inh, CHX counter, Shiga inhibitor)
Cc1nc2ccccc2c2c(N)cccc12	none (no result: Sm TGR inh, CHX counter, Shiga inhibitor)
C/C=C/C(=O)OCC(=O)Nc1ccc(C)c(S(=O)(=O)N(C)C)c1	Sm TGR inh 45µM
CC(=O)c1cnc(Nc2ccccc2)s1	CHX counter 34
O=C(Nc1nnc(SCc2cccc(F)c2)s1)c1ccco1	none
N#CC(C#N)=Cc1ccc(N2CCOCC2)cc1	Sm TGR inh 3.2µM
COc1cc(C(=O)Nc2nonc2-c2ccc(Cl)cc2)cc(OC)c1OC	none (no result: CHX counter, Shiga inhibitor)
Cc1cccc(N2C(=O)CC(N(O)c3ccccc3)C2=O)c1 (stereo not given)	Sm TGR inh inconclusive, CHX counter 28
Cc1ccc(-c2ccc(S(=O)(=O)N3CCCC3)cc2)cc1	none
Nc1c(Cl)ncnc1NCCO	none
O=C(NN=Cc1ccc(O)cc1)C(=O)NN=Cc1ccc(O)cc1	none (no result: Sm TGR inh, CHX counter, Shiga inhibitor)
CC(=O)c1cccc(Nc2nc(-c3sc(N)nc3C)cs2)c1	FMDV antiviral inconclusive, CHX counter 20
O=C(NCc1ccccc1)c1cccc(COc2ccc3c(c2)CCC3)c1	CHX counter 104, Shiga inhibitor 120
Nc1cc(N)nc(SCCN2CCCCC2)n1	none
C/C(=N\Nc1cccc(Cl)c1)c1ccncc1	CHX counter 24.1

Screens: PubChem, National Center for Advancing Translational Sciences (NCATS)
